The full list was thinned out, with hits kept by preference.
Giardia FBPA inh: blocks Giardia fructose-bisphosphate aldolase activity; hit rate 0.71% among 290,000; Potency, µM (series often up to 59.6 µM), without a hit: at the highest dose activity, negative = inhibition, most hits filed as inhibitors; purified Giardia FBPA; also: potency is read from the fitted curve at half-maximal effect; % is scaled to controls: 0 for no effect and ±100 for the full control effect; nearly all actives have a fitted effect of over 55% in size
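Giardia FBPA (40 nM reagent) was preincubated 10 min at RT with compound (up to 57.5 uM final), then substrate plus GAPDH/TPI/NAD/arsenate coupling system with diaphorase/resazurin was added; resorufin fluorescence (525/598 nm) was read after 20 min.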
TbPYK inhibitor: blocks Trypanosoma brucei pyruvate kinase; Potency, µM (doses to about 76.8 µM), for inactives: at the highest dose activity, negative = inhibition, usual class: inhibitors; hit rate 0.12% among 410,000; TbPYK enzyme, Kinase-Glo Plus ATP luminescence, 45 min; Q57TT1; AID 624173; also: potency is read from the fitted curve at half-maximal effect; % is scaled to controls: 0 for no effect and ±100 for the full control effect; nearly all actives have a fitted effect of over 50% in size
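Readout: single end-point luminescence (Kinase-Glo Plus, 10 min). Reaction conditions were TbPYK/substrate plus 130 uM ADP, 45 min at RT, pH 7.2 TEA buffer. No-enzyme wells served as controls, and data were normalized before concentration-response fitting.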
Shiga inhibitor: inhibitors of Shiga toxin in Vero cells. Vero cells, Shiga toxin protein synthesis inhibition reporter. inhibition, % at 38.7 µM. hit rate 9.2% among 290,000; in the data active = inhibition mostly above about 28%, no sharp cut-off; inactive = mostly below about 43%; also: 0% is about no effect
LmPK inh: LmPK (Leishmania mexicana) enzyme inhibition; purified LmPK, Kinase-Glo ATP luminescence, 1 h; Potency, µM (doses to about 57.5 µM), without a hit: at the highest dose activity change, negative = inhibition, actives largely listed as inhibitors; hit rate 0.37% among 290,000; AID 1721; also: potency is read from the fitted curve at half-maximal effect; % is scaled to controls: 0 for no effect and ±100 for the full control effect
Target sequence (Q27686 whole entry, looked up): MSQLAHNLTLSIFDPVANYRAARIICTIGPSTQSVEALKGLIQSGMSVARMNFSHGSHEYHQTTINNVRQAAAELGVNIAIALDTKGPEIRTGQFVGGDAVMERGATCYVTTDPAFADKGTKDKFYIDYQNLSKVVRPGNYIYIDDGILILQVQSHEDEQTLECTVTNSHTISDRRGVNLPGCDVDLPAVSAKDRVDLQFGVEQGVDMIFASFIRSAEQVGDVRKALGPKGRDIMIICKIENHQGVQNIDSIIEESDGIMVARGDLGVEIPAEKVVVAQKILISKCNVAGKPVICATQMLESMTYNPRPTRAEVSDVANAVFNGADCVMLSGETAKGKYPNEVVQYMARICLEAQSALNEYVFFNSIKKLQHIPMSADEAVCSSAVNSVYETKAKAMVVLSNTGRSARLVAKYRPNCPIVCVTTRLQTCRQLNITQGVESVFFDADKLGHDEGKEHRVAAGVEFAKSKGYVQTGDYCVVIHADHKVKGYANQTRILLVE
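Kinase-Glo luminescence read after 1 h RT reaction of 0.1 nM LmPK with 0.5 mM PEP and 0.1 mM ADP. Activity scaled between uninhibited and enzyme-free controls.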
RE007 growth inh: less growth of the S. pombe RE007 Vpr strain | S. pombe RE007 Vpr strain, BacTiter-Glo ATP luminescence, 24 h | Potency, µM (series often up to 92.2 µM), without a hit: top-dose activity change, negative = less growth, usual class: inhibitors | hit rate 0.21% among 360,000 | AID 651644; active = well fitted falling curve with a large enough effect; inconclusive = small, poorly fitted or top-dose-only effect; inactive = no such curve, though single readings can be large or run the other way; also: potency is read from the fitted curve at half-maximal effect; % is scaled to controls: 0 for no effect and ±100 for the full control effect; nearly all actives have a fitted effect of over 50% in size
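Fission yeast strain RE007, carrying one chromosomally integrated HIV-1 vpr copy, was seeded at OD 0.01 in PMG+AL medium with 23 nL pinned compound. After 24 h at 30 °C and 99% humidity, viability was read by BacTiter-Glo luminescence.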
CHX counter: affects cycloheximide protein synthesis inhibition readout, counter-screen. cell reporter, cycloheximide protein synthesis inhibition counterscreen. max response, %. hit rate 12% among 300,000. AID 2314; in the data active = max response mostly above about 13%, no sharp cut-off; inactive = mostly below about 14%; also: read at 38.3 µM for the half of the compounds with a filed dose; 0% is about no effect
Active calls of the source: *; i = inactive; ? = inconclusive; . = no result given; [ ] = dose if it differs, or a comment. Unless noted, calls follow the shape of the dose curve; as a rule, active = well fitted curve in the direction sought with a large enough effect; inconclusive = small, poorly fitted or top-dose-only effect, or another doubt; inactive = no such curve, though single readings can be large; an effect the other way counts as inactive or inconclusive.

SMILES	Giardia FBPA inh	TbPYK inhibitor	Shiga inhibitor	LmPK inh	RE007 growth inh	CHX counter
O=C1C(Cl)=C(N2CCCCCC2)C(=O)N1c1ccc(Br)cc1	-9.8%	-1.7%	21.6	-8.9%	-29.1%	3.5
COc1ccc(Oc2nc(-c3ccccn3)nc3ccccc23)cc1	-7.2%	-0.8%	56.0*	-1.4%	-16.0%	48.2*
Cc1ccc2c(c1)Sc1c(ccc3ccccc13)N2	?	-11.4%	84.6*	-0.4%	-5.5%	53.5*
CC1(C)CC(=O)C(C=Nc2ccccc2C(=O)O)=C(O)C1	-2.7%	1.3%	12.3	1.9%	11.3%	11.0
CC(=O)Nc1ccc(N(C(=O)c2ccco2)C(C(=O)NC2CCCC2)c2cccs2)cc1 (stereo unspecified)	4.8%	0.4%	14.1	2.9%	15.4%	-1.2
Cc1nnc(SCCOc2ccccc2)s1	1.3%	-1.2%	36.5	1.3%	14.6%	25.7*
O=C(NCCN1CCOCC1)Nc1ccc(Cl)cc1	1.5%	-0.7%	21.8	8.2%	4.0%	13.1*
Cc1nc2cnc(N(C)C)nc2n(C2CC2)c1=O	2.9%	.	.	.	.	.
O=C(NC(=S)Nc1ccc(Br)cn1)c1cncc(Br)c1	-5.1%	0.3%	25.2	0.6%	-3.8%	11.5
CCS(=O)(=O)c1ccc2oc(Nc3ccc(C(C)(C)C)cc3)nc2c1	-16.8%	6.9%	3.5	3.4%	1.8%	-1.5
CCCn1c(N)c(C(=O)CSc2nc(C)cs2)c(=O)n(C)c1=O	1.5%	0.1%	9.4	-7.6%	-3.4%	23.5*
O=C(NCc1ccco1)C1CCN(c2nnc(-n3cccc3)s2)CC1	7.7%	-5.7%	16.3	2.5%	-4.8%	15.6*
CCOC(=O)CNC(=S)N(CCCN1CCN(C)CC1)Cc1cccs1	8.4%	1.2%	32.8	-0.3%	18.6%	3.0
CCCCn1c(-c2cccs2)nc2nc3ccccc3nc21	.	4.3%	24.7	9.6%	-14.3%	11.3
Cc1ccc(N2CC(C(=O)N3CCCc4ccccc43)CC2=O)cc1 (stereo unspecified)	7.8%	0.0%	23.9	1.4%	-6.5%	7.5
CCCCON1C(=O)c2cccc3cccc(c23)C1=O	24.1%	1.4%	40.5*	-2.8%	-6.5%	14.7*
Cc1csc(SCCN2C(=O)c3ccccc3C2=O)n1	-0.1%	0.3%	102.0*	-3.6%	-7.2%	40.0*
CCCCN(C)c1c(C)nc2ccc(C(=O)N(C)CCN(C)C)cn12	.	1.3%	.	.	-6.9%[18.4 µM]	.
O=C(NCC(=O)N1CCc2ccccc2C1)c1ccccc1Cl	6.8%	1.2%	70.9*	-0.3%	18.0%	22.0*
COc1ccc(OC)c(NC(=O)/C=C/c2ccc(S(=O)(=O)N3CCOCC3)cc2)c1	.	3.0%	.	.	-0.1%	.
COc1ccc(-c2noc(CN(C)C(=O)CCCN3C(=O)[C@H]4CC=CC[C@H]4C3=O)n2)cc1	.	6.0%	.	.	-15.1%	.
O=C(OCc1cc(=O)n2nc(-c3cccs3)sc2n1)c1ccc(F)cc1	.	0.5%	.	.	.	.
Cc1ccc(NC(=O)CCNC(=O)c2ccccc2Cl)nc1	.	-0.7%	13.6	-7.6%	-27.9%	4.6
CCOC(=O)CSc1nc2c(sc3ccc([N+](=O)[O-])cc32)c(=O)n1Cc1ccco1	3.0%	8.3%	42.6*	-1.3%	-10.7%	31.6*
COc1ccc(C2CC(c3ccccc3)Oc3ccc(OC)cc32)cc1 (stereo unspecified)	4.4%	.	2.5	.	.	9.4
SMILES	Giardia FBPA inh	TbPYK inhibitor	Shiga inhibitor	LmPK inh	RE007 growth inh	CHX counter
N#Cc1ccc2c(c1)C[C@]1(c3ccsc3)Oc3c(c(=O)oc4ccc(F)cc34)C2O1	-23.4%[12.9 µM]	.	i	-0.4%[11.5 µM]	.	-4.2
Cc1cc(=O)n2cc(-c3ccccc3)nc2[nH]1	-10.4%	.	0.0	-12.1%	1.2%[3.69 µM]	22.2*
CCc1ccc(NC(=O)[C@@H](NC(=O)[C@@H]2Cc3ccccc3CN2)C(C)CC)cc1 (stereo partly specified)	?	2.1%	19.8	1.7%	-12.5%	16.1*
COC(=O)c1ccccc1SCc1csc(C)n1	-15.5%	1.6%	2.5	0.3%	-11.1%	-2.9
COc1ccc(NC(=S)Nc2ccc(OC)cc2OC)c(OC)c1	-9.4%	-10.7%	-5.9	1.8%	-0.8%	0.8
CCOc1ccc(CCN2C(=O)C(=O)N([C@@H](Cc3ccccc3)CN3CCC[C@H]3CN3C(=O)C(=O)NC[C@@H]3Cc3ccccc3)C[C@@H]2CC(C)C)cc1	.	4.0%	.	.	2.6%	.
O=C(Cn1nnc(-c2cccs2)n1)NCc1ccccc1	3.1%	4.3%	16.5	-2.1%	-5.2%	21.3
C[C@H]1CN([C@@H](C)CO)C(=O)CCCn2cc(nn2)CO[C@@H]1CN(C)C(=O)Oc1ccccc1	.	-3.0%	.	.	1.1%	.
Cc1cc(NC(=O)c2cccc(S(=O)(=O)N3CCCCC3)c2)no1	.	-12.4%	10.7	-3.1%	0.3%	9.3*
O=C(CCCC(=O)N/N=C\c1ccccn1)N/N=C\c1ccccn1	-2.4%	-10.9%	-19.7	2.8%	10.2%	-0.2
CC(C)(C)NC(=O)c1cccc(NC(=O)c2ccco2)c1	6.9%	-0.3%	41.4	1.0%	?	13.1
O=C(Nc1ccccc1)Oc1cccc(Br)c1	-4.4%	-1.6%	28.4	-7.2%	-19.0%	13.5*
Cc1sc(=NC(=O)c2ccco2)n(C)c1-c1ccc(F)cc1	-1.0%	1.1%	126.0*	-2.5%	-6.9%	43.6*
CCc1nc(OCCN(C)C)c2oc3ccccc3c2n1	3.6%	-0.3%	29.3	-9.9%	0.1%	25.8*
CC(c1ccccc1)C1C(C#N)=C(N)OC2=C1C(=O)CC(C)(C)C2 (stereo unspecified)	1.3%	.	-10.2	0.5%	16.8%[3.69 µM]	-1.1
COc1ccc(-c2csc(NC(=O)C3CCCO3)n2)cc1 (stereo unspecified)	-8.6%	-5.6%	82.4*	0.7%	?	43.3*
O=C(Nc1cccnc1)c1cc(-c2cc(Cl)ccc2O)n[nH]1	-0.5%	-7.3%	91.1*	5.1%	4.5%	38.9*
Cc1ccccc1-c1nc(-c2cccnc2)no1	3.1%	-3.5%	82.6*	-22.6%	-25.2%	27.8*
Cc1cc(=O)n(Nc2ccccc2)c(O)c1C#N	.	?	.	.	22.6%	.
CCOC(=O)c1c(C)nc(C)c2c(=O)oc3ccccc3c12	4.6%	-0.1%	92.6*	-12.3%	-10.7%	33.4*
O=C(Nc1ccc(NC(=O)C2CCCCC2)cn1)c1ccco1	2.4%	0.1%	9.7	-17.7%	10.6%	39.3*
C/C(=N\NC(=S)Nc1ccc(F)cc1)c1ccc2c(c1)OCCO2	20.6%	-8.5%	65.6*	2.7%	-28.5%	28.0*
C[C@]12[C@H](O)CC3C(CC[C@@H]4C[C@@H](O)CC[C@]34C)[C@@]1(O)CC[C@@H]2C1=CC(=O)OC1 (stereo partly specified)	7.0%	.	.	.	.	.
Cc1cc(C)cc(NC(=O)CSc2nc3c([nH]c4ccccc43)c(=O)n2-c2ccc(F)cc2)c1	.	0.4%	.	.	.	.
Cc1noc(NC(=O)c2ccccc2)c1C#N	-5.8%	-1.6%	-4.2	2.4%	4.4%	-0.6
Cc1ccc(C(=O)Nc2ccc(F)cc2)o1	-1.4%	-10.0%	32.3*	-23.1%	-1.4%	20.3
O=C(COc1cc2oc(=O)c3c(c2cc1Cl)CCC3)Nc1ccccn1	7.2%	5.7%	-2.9	0.8%	-3.8%	2.3

Bioassay records: PubChem, National Center for Advancing Translational Sciences (NCATS)
